Assay results reported in ChEMBL document CHEMBL1961873, “Compounds: GSK PKIS; Assays: Nanosyn kinase panel” (2012).

Legend:
[1] = biological target: T1, Ephrin type-B receptor 2 (Homo sapiens) (UniProt P29323); details: at 1 µM
T1 sequence (whole entry): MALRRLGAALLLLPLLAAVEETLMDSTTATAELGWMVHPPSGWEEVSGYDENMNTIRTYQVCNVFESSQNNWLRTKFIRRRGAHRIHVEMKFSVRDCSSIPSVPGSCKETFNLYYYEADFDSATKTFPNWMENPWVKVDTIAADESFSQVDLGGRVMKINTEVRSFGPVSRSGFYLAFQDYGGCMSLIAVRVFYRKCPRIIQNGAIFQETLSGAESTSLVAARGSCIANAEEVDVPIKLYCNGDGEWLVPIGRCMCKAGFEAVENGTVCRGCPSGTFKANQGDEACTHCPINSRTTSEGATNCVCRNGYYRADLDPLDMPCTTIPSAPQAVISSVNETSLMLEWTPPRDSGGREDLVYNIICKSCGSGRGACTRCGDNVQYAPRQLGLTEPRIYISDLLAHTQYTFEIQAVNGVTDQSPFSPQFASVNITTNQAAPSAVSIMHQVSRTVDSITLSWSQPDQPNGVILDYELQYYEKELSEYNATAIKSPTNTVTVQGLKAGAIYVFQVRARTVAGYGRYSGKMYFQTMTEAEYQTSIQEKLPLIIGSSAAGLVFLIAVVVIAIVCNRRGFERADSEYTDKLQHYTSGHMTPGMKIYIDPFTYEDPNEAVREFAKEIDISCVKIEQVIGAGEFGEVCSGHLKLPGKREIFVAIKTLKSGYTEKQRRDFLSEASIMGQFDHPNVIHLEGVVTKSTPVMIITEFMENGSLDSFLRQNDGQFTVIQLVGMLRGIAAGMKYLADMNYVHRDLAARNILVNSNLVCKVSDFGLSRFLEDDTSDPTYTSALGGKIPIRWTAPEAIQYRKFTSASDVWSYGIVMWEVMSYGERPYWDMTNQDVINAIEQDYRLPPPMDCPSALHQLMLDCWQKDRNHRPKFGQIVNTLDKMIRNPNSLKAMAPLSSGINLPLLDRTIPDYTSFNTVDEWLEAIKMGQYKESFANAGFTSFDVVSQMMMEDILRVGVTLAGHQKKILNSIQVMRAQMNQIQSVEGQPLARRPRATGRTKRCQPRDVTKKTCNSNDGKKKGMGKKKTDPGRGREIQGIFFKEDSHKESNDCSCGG

[2] = biological target: T2, Ephrin type-B receptor 3 (Homo sapiens) (UniProt P54753); details: at 0.1 µM
T2 sequence (whole entry): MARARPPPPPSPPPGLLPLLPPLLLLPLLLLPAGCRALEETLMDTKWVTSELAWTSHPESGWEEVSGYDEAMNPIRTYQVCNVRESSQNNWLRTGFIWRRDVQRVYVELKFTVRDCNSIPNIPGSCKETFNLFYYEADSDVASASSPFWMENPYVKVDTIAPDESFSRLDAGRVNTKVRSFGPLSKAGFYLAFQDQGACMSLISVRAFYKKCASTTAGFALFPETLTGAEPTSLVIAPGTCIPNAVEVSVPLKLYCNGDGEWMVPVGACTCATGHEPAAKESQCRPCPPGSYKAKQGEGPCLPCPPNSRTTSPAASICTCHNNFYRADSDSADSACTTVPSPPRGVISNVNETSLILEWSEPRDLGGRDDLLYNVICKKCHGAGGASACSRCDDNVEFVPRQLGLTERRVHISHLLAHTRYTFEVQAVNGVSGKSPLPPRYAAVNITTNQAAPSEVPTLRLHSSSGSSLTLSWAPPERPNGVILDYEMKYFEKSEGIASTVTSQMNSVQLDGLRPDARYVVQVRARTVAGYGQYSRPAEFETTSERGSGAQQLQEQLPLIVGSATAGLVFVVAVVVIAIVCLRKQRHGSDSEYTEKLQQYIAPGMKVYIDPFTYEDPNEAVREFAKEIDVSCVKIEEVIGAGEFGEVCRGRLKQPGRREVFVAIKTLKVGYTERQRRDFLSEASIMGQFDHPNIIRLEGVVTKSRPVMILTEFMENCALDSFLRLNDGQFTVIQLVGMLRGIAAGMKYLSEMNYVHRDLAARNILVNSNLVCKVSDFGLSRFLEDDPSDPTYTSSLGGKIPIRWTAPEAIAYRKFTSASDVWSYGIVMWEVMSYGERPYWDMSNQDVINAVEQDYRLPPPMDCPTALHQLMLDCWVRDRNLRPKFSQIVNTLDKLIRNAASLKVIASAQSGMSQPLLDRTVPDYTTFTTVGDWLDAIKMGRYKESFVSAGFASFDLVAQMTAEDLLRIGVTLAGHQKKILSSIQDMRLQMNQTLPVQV

[3] = biological target: T2, Ephrin type-B receptor 3 (Homo sapiens); details: at 1 µM
[4] = biological target: T3, Ephrin type-B receptor 4 (Homo sapiens) (UniProt P54760); details: at 0.1 µM
T3 sequence (whole entry): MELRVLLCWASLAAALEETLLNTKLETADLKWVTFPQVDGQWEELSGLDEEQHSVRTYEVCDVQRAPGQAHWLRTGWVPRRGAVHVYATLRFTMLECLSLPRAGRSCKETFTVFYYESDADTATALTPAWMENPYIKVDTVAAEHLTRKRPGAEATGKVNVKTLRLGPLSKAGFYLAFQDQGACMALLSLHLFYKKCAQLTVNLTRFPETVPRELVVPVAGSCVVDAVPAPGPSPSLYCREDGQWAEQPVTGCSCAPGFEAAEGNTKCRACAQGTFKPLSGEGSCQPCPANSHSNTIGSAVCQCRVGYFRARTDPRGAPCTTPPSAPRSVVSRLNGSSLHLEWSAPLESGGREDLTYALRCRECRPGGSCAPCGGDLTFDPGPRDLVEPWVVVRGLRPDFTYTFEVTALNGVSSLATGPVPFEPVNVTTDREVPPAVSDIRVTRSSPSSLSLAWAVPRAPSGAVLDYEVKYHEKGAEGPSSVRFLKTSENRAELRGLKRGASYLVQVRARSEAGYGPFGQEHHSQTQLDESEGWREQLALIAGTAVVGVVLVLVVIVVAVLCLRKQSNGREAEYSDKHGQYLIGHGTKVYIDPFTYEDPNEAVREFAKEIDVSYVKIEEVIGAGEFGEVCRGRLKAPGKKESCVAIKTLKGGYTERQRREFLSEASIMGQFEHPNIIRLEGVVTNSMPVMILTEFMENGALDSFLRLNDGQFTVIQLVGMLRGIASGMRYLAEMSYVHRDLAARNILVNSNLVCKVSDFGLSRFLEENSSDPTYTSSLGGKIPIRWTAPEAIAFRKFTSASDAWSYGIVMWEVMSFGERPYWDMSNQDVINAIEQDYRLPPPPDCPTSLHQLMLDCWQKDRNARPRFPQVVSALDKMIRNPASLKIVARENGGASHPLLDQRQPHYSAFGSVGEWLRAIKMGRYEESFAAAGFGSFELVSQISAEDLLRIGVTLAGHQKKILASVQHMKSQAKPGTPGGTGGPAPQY

[5] = biological target: T3, Ephrin type-B receptor 4 (Homo sapiens); details: at 1 µM
[6] = biological target: Receptor tyrosine-protein kinase erbB-2 (Homo sapiens) (UniProt P04626); details: at 0.1 µM
Chain of Receptor tyrosine-protein kinase erbB-2 (Homo sapiens) (P04626 whole entry): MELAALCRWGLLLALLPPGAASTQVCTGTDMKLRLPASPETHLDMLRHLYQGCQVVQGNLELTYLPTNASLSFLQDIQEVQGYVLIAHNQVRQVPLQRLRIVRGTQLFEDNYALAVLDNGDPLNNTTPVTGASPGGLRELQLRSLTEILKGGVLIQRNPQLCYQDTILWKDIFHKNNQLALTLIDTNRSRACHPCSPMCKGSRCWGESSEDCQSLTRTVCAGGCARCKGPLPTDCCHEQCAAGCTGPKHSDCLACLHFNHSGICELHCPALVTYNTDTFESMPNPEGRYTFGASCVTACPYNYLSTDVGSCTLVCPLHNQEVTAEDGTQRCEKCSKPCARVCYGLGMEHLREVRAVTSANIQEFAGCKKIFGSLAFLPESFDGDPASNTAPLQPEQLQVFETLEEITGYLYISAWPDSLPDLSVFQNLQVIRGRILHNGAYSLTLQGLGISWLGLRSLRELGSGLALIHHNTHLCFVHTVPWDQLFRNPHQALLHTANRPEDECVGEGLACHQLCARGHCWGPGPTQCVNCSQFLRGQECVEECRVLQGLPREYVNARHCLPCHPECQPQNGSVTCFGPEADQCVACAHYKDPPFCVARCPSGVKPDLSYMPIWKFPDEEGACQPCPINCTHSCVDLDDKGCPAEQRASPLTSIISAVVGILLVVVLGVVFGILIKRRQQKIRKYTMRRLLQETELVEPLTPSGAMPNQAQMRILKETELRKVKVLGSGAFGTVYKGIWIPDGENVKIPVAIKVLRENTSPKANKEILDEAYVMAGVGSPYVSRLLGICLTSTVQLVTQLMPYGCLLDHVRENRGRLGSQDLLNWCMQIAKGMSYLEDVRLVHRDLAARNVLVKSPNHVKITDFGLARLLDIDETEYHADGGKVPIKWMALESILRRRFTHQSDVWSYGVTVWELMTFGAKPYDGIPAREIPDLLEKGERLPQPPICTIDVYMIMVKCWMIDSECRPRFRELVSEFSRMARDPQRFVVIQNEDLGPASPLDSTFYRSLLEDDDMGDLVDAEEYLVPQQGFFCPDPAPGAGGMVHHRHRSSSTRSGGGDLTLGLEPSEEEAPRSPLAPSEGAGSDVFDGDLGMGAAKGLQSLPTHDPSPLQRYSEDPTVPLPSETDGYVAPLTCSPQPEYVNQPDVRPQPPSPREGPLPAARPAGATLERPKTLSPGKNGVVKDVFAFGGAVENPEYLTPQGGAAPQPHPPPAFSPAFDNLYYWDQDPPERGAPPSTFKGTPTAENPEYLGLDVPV

[7] = biological target: Receptor tyrosine-protein kinase erbB-2 (Homo sapiens) (UniProt P04626); details: at 1 µM
[8] = biological target: Receptor tyrosine-protein kinase erbB-4 (Homo sapiens) (UniProt Q15303); details: at 0.1 µM
Chain of Receptor tyrosine-protein kinase erbB-4 (Homo sapiens) (Q15303 whole entry): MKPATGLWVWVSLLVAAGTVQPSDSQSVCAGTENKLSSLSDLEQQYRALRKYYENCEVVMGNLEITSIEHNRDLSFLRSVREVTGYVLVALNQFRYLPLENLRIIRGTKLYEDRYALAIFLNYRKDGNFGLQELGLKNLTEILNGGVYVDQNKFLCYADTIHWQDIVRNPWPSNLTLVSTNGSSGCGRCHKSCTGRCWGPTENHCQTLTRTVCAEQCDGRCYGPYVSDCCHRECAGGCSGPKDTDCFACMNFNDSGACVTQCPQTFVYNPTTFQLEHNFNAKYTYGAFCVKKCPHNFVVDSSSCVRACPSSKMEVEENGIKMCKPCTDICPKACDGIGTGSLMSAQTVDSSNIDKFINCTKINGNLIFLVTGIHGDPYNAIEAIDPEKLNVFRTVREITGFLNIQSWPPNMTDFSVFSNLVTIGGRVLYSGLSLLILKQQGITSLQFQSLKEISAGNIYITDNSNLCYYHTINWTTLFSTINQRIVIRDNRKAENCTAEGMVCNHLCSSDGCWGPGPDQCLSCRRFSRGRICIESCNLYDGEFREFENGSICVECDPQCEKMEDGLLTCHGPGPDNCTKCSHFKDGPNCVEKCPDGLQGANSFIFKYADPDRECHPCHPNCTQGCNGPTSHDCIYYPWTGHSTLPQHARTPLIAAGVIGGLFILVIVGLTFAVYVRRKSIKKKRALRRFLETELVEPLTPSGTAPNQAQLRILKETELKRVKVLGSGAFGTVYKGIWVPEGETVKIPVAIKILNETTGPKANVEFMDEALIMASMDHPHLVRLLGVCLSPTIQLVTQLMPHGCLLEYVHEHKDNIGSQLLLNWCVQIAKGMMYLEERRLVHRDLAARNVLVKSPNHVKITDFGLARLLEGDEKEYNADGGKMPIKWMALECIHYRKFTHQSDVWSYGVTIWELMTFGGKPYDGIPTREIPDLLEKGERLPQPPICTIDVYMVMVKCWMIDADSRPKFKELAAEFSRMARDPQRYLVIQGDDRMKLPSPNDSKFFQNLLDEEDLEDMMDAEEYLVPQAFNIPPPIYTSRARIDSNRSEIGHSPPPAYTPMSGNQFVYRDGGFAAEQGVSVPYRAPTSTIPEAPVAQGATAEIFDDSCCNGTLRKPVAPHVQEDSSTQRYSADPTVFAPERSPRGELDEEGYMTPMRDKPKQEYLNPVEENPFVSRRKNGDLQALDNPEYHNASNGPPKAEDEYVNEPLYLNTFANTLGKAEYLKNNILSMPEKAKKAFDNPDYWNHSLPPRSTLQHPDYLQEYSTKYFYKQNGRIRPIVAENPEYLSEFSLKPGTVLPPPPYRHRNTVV

[9] = biological target: Receptor tyrosine-protein kinase erbB-4 (Homo sapiens) (UniProt Q15303); details: at 1 µM
[10] = biological target: Tyrosine-protein kinase Fer (Homo sapiens) (UniProt P16591); details: at 0.1 µM
Chain of Tyrosine-protein kinase Fer (Homo sapiens) (P16591 whole entry, looked up): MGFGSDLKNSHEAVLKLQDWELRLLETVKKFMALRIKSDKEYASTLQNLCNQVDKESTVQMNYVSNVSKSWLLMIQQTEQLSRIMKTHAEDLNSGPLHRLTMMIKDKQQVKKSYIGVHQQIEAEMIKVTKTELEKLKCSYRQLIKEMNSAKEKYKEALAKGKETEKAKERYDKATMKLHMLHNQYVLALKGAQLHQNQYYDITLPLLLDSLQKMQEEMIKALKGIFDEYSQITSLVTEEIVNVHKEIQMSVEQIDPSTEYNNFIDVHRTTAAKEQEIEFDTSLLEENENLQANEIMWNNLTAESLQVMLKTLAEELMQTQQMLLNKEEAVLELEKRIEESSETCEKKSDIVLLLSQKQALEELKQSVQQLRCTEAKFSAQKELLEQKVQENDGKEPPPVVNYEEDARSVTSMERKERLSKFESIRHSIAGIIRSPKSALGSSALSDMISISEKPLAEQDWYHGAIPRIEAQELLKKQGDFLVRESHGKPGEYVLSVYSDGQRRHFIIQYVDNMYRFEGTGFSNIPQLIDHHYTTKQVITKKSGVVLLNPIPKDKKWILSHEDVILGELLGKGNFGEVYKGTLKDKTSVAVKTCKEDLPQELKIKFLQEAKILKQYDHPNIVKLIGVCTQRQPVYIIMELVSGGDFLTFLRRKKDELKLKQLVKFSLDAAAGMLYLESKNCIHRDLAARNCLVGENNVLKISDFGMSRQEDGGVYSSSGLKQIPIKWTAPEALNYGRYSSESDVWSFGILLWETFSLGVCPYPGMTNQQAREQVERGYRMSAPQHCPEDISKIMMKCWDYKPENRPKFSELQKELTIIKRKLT

[11] = biological target: Tyrosine-protein kinase Fer (Homo sapiens) (UniProt P16591); details: at 1 µM
[12] = biological target: Tyrosine-protein kinase Fes/Fps (Homo sapiens) (UniProt P07332); details: at 0.1 µM
Chain of Tyrosine-protein kinase Fes/Fps (Homo sapiens) (P07332 whole entry): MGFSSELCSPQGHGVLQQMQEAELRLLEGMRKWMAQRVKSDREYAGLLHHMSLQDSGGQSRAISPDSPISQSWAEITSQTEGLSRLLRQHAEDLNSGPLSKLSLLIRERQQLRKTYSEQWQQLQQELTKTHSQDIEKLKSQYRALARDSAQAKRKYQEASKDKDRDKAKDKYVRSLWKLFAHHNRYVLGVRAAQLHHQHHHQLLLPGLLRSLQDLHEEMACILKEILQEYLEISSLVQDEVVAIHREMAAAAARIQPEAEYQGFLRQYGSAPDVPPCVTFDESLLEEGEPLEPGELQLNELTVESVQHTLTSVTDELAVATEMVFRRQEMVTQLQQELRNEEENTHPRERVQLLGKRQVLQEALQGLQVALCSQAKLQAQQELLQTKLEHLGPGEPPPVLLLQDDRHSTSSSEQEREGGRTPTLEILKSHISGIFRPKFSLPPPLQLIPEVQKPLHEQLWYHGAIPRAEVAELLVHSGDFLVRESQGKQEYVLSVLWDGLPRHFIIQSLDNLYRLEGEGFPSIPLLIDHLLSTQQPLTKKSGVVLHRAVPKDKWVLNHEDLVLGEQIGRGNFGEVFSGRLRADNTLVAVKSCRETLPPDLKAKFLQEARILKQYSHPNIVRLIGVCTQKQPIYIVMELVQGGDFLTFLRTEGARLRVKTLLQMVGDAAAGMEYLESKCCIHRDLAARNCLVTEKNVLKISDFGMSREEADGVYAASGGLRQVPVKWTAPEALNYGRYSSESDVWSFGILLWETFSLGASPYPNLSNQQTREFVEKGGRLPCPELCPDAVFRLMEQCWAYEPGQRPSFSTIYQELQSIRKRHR

[13] = biological target: Tyrosine-protein kinase Fes/Fps (Homo sapiens) (UniProt P07332); details: at 1 µM
[14] = biological target: Fibroblast growth factor receptor 1 (Homo sapiens) (UniProt P11362); details: at 0.1 µM
Chain of Fibroblast growth factor receptor 1 (Homo sapiens) (P11362 22-822 limits assumed): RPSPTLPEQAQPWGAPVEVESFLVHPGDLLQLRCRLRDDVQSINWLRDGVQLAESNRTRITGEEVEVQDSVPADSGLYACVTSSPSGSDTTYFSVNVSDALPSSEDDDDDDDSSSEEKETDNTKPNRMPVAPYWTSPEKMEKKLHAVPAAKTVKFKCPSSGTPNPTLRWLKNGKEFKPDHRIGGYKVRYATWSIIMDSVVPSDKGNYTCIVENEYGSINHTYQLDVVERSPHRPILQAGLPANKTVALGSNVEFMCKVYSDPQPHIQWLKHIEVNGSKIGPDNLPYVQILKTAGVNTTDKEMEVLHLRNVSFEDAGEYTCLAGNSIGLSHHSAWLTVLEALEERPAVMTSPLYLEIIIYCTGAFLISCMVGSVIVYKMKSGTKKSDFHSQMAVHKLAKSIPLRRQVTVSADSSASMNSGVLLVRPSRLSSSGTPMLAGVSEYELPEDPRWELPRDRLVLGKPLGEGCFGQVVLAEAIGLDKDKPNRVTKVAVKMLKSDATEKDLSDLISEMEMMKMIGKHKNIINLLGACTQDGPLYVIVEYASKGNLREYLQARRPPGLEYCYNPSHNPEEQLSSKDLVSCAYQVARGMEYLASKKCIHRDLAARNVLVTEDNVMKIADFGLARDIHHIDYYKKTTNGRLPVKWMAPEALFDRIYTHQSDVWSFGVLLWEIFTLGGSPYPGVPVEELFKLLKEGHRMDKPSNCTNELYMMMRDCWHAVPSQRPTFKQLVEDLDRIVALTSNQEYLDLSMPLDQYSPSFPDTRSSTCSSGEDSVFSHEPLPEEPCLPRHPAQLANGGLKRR

[15] = biological target: Fibroblast growth factor receptor 2 (Homo sapiens) (UniProt P21802); details: at 0.1 µM
[16] = biological target: Fibroblast growth factor receptor 2 (Homo sapiens) (UniProt P21802); details: at 1 µM
[17] = biological target: Fibroblast growth factor receptor 3 (Homo sapiens) (UniProt P22607); details: at 0.1 µM
[18] = biological target: Fibroblast growth factor receptor 3 (Homo sapiens) (UniProt P22607); details: at 1 µM
[19] = biological target: Fibroblast growth factor receptor 4 (Homo sapiens) (UniProt P22455); details: at 0.1 µM;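 note: values are mean percent inhibition of FGFR4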
[20] = biological target: Fibroblast growth factor receptor 1 (Homo sapiens) (UniProt P11362); details: at 1 µM

With `COc1ccc(-c2cc3c(N)ncnc3o2)cc1` the inhibition [1] was 4.07%, the inhibition [2] was -1.39% and the inhibition [3] was 0.05%. The inhibition [4] was 0.49%, the inhibition [5] was 0.16% and the inhibition [6] was -0.84%. The inhibition [7] was 0.38%, the inhibition [8] was -1.91% and the inhibition [9] was 1.85%. It also gave an inhibition [10] of -0.15%, an inhibition [11] of 1.69% and an inhibition [12] of -0.35%. For the same compound, the inhibition [13] was -0.8%, the inhibition [14] was -5.35% and the inhibition [15] was -1.74%. The inhibition [16] was -4.78%, the inhibition [17] was -0.11% and the inhibition [18] was -2.94%. The inhibition [19] was 2.88%.
With `COc1ccc2[nH]c3c4[nH]c5ccc(OC)cc5c4c4c(c3c2c1)C(=O)NC4=O` the inhibition [1] was 17.6%, the inhibition [2] was 0.84% and the inhibition [3] was -4.62%. It also gave an inhibition [4] of -0.01%, an inhibition [5] of 4.21% and an inhibition [6] of 1.76%. For the same compound, the inhibition [7] was 5.83%, the inhibition [8] was 14.5% and the inhibition [9] was 45.9%. The inhibition [10] was 29.1%, the inhibition [11] was 67.7% and the inhibition [12] was 3.43%. For the same compound, the inhibition [13] was 10.4%, the inhibition [14] was 1.76% and the inhibition [20] was 3.2%. For the same compound, the inhibition [15] was 4.75%, the inhibition [16] was 16.4% and the inhibition [17] was 7.7%. It also gave an inhibition [18] of 15.2% and an inhibition [19] of 2.26%.
`CC(C)(CO)CNC(=O)c1ccc2c(c1)/C(=N/Nc1ccc(S(N)(=O)=O)cc1)C(=O)N2` gave an inhibition [1] of 7.99%, an inhibition [2] of -0.32% and an inhibition [3] of 0.79%. For the same compound, the inhibition [4] was -2.31%, the inhibition [5] was -0.62% and the inhibition [6] was 0.9%. For the same compound, the inhibition [7] was 3.86%, the inhibition [8] was 4.68% and the inhibition [9] was 7.73%. It also gave an inhibition [10] of -7.05%, an inhibition [12] of -0.1% and an inhibition [13] of 0.22%. The inhibition [14] was -4.71%, the inhibition [20] was 1.07% and the inhibition [15] was 0.16%. The inhibition [16] was 6.9%, the inhibition [17] was 4.13% and the inhibition [18] was 5.3%. It also gave an inhibition [19] of 0.38%.
Work on `COc1cc2ncn(-c3cc(OCc4ccccc4C(F)(F)F)c(C(=O)N(C)C)s3)c2cc1OC` yielded an inhibition [1] of 3.29%, an inhibition [2] of 2.32% and an inhibition [3] of 0.33%. For the same compound, the inhibition [4] was -1.02%, the inhibition [5] was 1.55% and the inhibition [6] was 0.2%. The inhibition [7] was -1.05%, the inhibition [8] was 2.15% and the inhibition [10] was -0.2%. It also gave an inhibition [11] of 3.02%, an inhibition [12] of 0.2% and an inhibition [13] of 0.64%. It also gave an inhibition [14] of -1.23%, an inhibition [20] of 10.3% and an inhibition [15] of 2.76%. The inhibition [16] was 20.8%, the inhibition [17] was 1.53% and the inhibition [18] was 8.98%. For the same compound, the inhibition [19] was -1.7%.
For `COc1cc2c(cc1Nc1nc(Nc3ccsc3C(N)=O)c3cc[nH]c3n1)N(C(=O)CN(C)C)CCC2(C)C`, the inhibition [1] was 9.01%, the inhibition [3] was -7.19% and the inhibition [4] was 2.71%. It also gave an inhibition [5] of 2.72%, an inhibition [6] of 2.91% and an inhibition [7] of -0.07%. It also gave an inhibition [8] of 14.2%, an inhibition [9] of 36.4% and an inhibition [10] of 95.5%. The inhibition [11] was 94.8%, the inhibition [12] was 76.5% and the inhibition [13] was 79.4%. It also gave an inhibition [14] of 7.38%, an inhibition [20] of 4.2% and an inhibition [15] of 5.74%. For the same compound, the inhibition [16] was 13.5%, the inhibition [17] was 9.36% and the inhibition [18] was 7.81%. The inhibition [19] was -6.03%.
`Fc1ccc(-c2cc(-c3c[nH]nc3-c3ccccn3)ccn2)cc1` was tested, and the inhibition [1] was 10.6%, the inhibition [2] was 7.2% and the inhibition [3] was 4.44%. It also gave an inhibition [4] of 3.71%, an inhibition [5] of 0.96% and an inhibition [6] of 4.82%. The inhibition [7] was 6.84%, the inhibition [8] was 8.5% and the inhibition [9] was 12.7%. It also gave an inhibition [10] of 4.53%, an inhibition [11] of 5.23% and an inhibition [12] of 2.57%. It also gave an inhibition [13] of 3.31%, an inhibition [14] of 6.18% and an inhibition [20] of 6.81%. For the same compound, the inhibition [15] was 5.36%, the inhibition [16] was 5.13% and the inhibition [17] was 4.33%. It also gave an inhibition [19] of -0.17%.
Compound `CC(C)COC(=O)c1ccc2c(c1)/C(=C/Nc1ccc(S(N)(=O)=O)cc1)C(=O)N2` has an inhibition [1] of -4.93%, an inhibition [2] of 0.34% and an inhibition [3] of -4.87%. For the same compound, the inhibition [4] was -1.38%, the inhibition [5] was 1.51% and the inhibition [6] was -2.55%. The inhibition [7] was -0.17%, the inhibition [8] was -2.58% and the inhibition [9] was -2.34%. For the same compound, the inhibition [10] was 0.76%, the inhibition [11] was 11.1% and the inhibition [12] was -0.89%. It also gave an inhibition [13] of -0.27%, an inhibition [14] of 0.13% and an inhibition [20] of 4.86%. It also gave an inhibition [15] of -0.6%, an inhibition [16] of 17.3% and an inhibition [17] of 0.1%. The inhibition [18] was 10.8% and the inhibition [19] was 4.93%.
